# Compound activity from PubChem BioAssay.
# CYP2C19 act: cytochrome P450 2C19 (human) activation. P33261. activation factor at 5 µM. 96,000 tested, under 10 active. AID 1025. recombinant CYP2C19, luciferin-H EGE luminescence; hits give high values; 0 = fully inhibited enzyme, 1 = untreated enzyme;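 active = activation factor of at least 2 at 5 µM in the primary screen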;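 note: 0 = wells with 2.5 mM tranylcypromine and 1 = vehicle-only wells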
# Target sequence (P33261 whole entry, looked up): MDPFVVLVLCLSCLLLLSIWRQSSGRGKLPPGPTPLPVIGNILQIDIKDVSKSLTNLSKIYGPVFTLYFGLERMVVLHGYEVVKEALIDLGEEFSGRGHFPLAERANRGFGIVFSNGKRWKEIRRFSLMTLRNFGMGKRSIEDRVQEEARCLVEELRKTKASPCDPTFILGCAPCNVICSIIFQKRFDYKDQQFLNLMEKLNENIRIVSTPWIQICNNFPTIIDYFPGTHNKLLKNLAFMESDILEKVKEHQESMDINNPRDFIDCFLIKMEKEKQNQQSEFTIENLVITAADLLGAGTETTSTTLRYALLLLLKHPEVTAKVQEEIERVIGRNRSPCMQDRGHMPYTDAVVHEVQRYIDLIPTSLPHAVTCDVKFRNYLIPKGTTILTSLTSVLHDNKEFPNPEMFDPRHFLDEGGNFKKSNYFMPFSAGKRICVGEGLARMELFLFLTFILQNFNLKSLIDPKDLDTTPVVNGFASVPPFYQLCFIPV
# CYP2C9 act: CYP2C9 (human) activation | P11712 | recombinant CYP2C9, luciferin-H conversion, luminescence; hits give high values; factor 1 = untreated enzyme, 0 = blocked | activation factor at 5 µM | actives 1.4% (n = 96,000) | AID 1024;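 active = activation factor of 2 or more for CYP2C9 at a 5 µM dose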;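 note: 0 = sulfaphenazole-blocked wells and 1 = vehicle-only wells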
# CYP2C9 inhib: inhibitors of human CYP2C9. P11712. CYP2C9 Supersomes, luciferin-H conversion, luminescence. inhibition, % at 5 µM. actives 20% (n = 96,000). AID 777;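 active = blocking of liver enzyme CYP2C9 beyond about 50% at 5 µM, limit read from the data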
# PostGolgi ctrl: growth of the yeast control strain, post-Golgi counter-screen. actives 5% (n = 98,000). AID 738. efflux-deficient yeast background strain, growth absorbance A615, 16 h. inhibition, % at 10 µM
# CYP2C19 inhib: blocks human cytochrome P450 2C19 | CYP2C19 Supersomes, luciferin-H EGE luminescence, 30 min | inhibition, % at 5 µM | AID 778 | P33261 | actives 21% (n = 96,000);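 active = CYP2C19 inhibition above a set limit at 5 µM in the primary screen, cut at about 50% in these data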;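 note: plate controls were negative control wells for no effect and 2.5 mM tranylcypromine positive control for full effect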
# PostGolgi yeast: growth inhibition of a yeast mutant, post-Golgi transport screen. post-Golgi transport phenotypic cell assay. inhibition, % at 10 µM. actives 0.9% (n = 98,000);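 note: yeast cells grown in 1536-well plates; yeast grown about 18 h at 30C before absorbance read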
# * marks the source's active call; other numbers are inactive results; . = no result given. A selection: hits, their analogues and other compounds. The true share with any hit is near 32%. Cut-off read from the data, not from the text of the source, unless noted: active = inhibition above about 30%; inactive = the rest.
SMILES,CYP2C19 act,CYP2C9 act,CYP2C9 inhib,PostGolgi ctrl,CYP2C19 inhib,PostGolgi yeast
CCCc1ccc(-c2cc(N)n[nH]2)cc1,1,1.2,-18.9,6.5,-1.8,-2.0
CC(C)NC(=O)CSCc1c(Cl)cccc1Cl,0.6,0.8,21.2,-0.1,42.1,-7.8
O=C(N1CCN(c2ccccn2)CC1)N1c2ccccc2Sc2ccccc21,0.1,0.1,88.3*,85.1*,89.9*,2.2
O=C(CSc1nnnn1-c1ccc2c(c1)OCCO2)c1cccc2c1OCCO2,0.3,0.7,29.0,3.8,71.1*,-2.4
CC(C)(C)NC(=O)Cn1nnc(-c2ccc(Cl)cc2)n1,0.6,1,-1.4,8.9,42.6,-0.6
CCOc1ccccc1NC(=O)c1cccc2c1C(=O)N(CCOC)C2,0.3,0.1,88.4*,3.1,67.3*,4.0
CCNC(=S)NNC(=O)c1cc(-c2cccc(C)c2)nc2ccccc12,1,0.5,51.8*,4.8,4.3,-1.9
CC(C)(C)NC(=O)c1cccc(NC(=O)c2cccc(O)c2)c1,1.1,0.8,17.2,1.7,-6.9,-9.5
Cc1ccc(NC(=O)CC(NCCN2CCOCC2)C(=O)O)cc1Cl (stereo not given),0.8,0.7,28.3,3.2,17.9,4.8
CN(C)CCCNS(=O)(=O)c1ccc(Oc2ncc(C(F)(F)F)cc2Cl)cc1,0.9,1,-2.7,12.7,9.3,-3.1
Cc1ccc(-n2c(Cc3cccn3C)nnc2SCC(=O)NCc2ccc3c(c2)OCO3)cc1,0.4,0.2,83.9*,32.5*,56.7*,6.7
COc1ccccc1N1C(=O)CC(Sc2nc(C)cc(C)n2)C1=O (stereo not given),1.1,1.1,-7.5,-5.3,-12.0,-0.5
CCCNC(=O)COC(=O)c1ccc(OCC(=O)Nc2ccccc2OC)c(OC)c1,0.6,0.9,14.2,0.1,38.6,-1.9
CCOC(=O)N1CCN(c2c(NCCc3ccccc3)c(=O)c2=O)CC1,0.9,1,3.4,-4.8,9.5,-1.8
O=C(NCCCN1CCCCC1)C1(S(=O)(=O)c2ccc(Cl)cc2)CC1,1.1,0.9,7.9,2.6,-7.6,5.7
CCN(CC)S(=O)(=O)c1cccc(C(=O)NC2CCCCC2)c1,0.6,0.4,57.6*,-6.5,38.0,4.6
CCOC(=O)CC1C(=O)NCCN1C(=O)NC1CCCCC1 (stereo not given),1,0.7,27.2,-2.8,-2.7,-4.8
O=C(COC(=O)C1=Cc2ccccc2OC1)NC1CCCC1,0.7,0.8,19.5,26.8,27.8,-5.7
CN(C)C(=O)N1CCCC(C(=O)NCCc2ccccc2)C1 (stereo not given),0.8,0.9,9.3,1.4,22.4,-1.1
Cc1ccccc1-c1nc(CN2CCC(C(=O)NCCC3=CCCCC3)CC2)c(C)o1,1,1.1,-14.4,8.9,2.2,1.9
CCC(CC)NC(=O)c1cc(OC)c(OC)c(OC)c1,1,1,3.0,5.6,3.5,-2.7
CCN(CC)CCCN(Cc1cc2cc3c(cc2[nH]c1=O)OCO3)C(=O)Nc1ccccc1OC,0.9,1,0.4,-2.8,9.7,5.4
CCOc1ccc(NC(=S)N(Cc2ccc(N(C)C)cc2)Cc2ccco2)cc1,0.5,0.4,62.7*,7.1,49.7,1.0
COc1ccc2cc(CCNC(=O)c3ccc(Br)o3)c(=O)[nH]c2c1,0.5,0.8,24.9,99.3*,50.8*,12.6
Cc1noc(/C=C/N(C)C)c1S(=O)(=O)N(C)CC(=O)NC1CCCCC1,0.6,0.4,62.2*,2.8,38.9,-0.4
SMILES,CYP2C19 act,CYP2C9 act,CYP2C9 inhib,PostGolgi ctrl,CYP2C19 inhib,PostGolgi yeast
Cc1ccc(C)c2[nH]c(=O)c(CCNS(=O)(=O)c3ccccc3)cc12,0.2,0.4,61.3*,12.3,76.1*,-7.1
N#CN=C1SCCS1,1.2,1.2,-19.8,6.5,-22.0,8.5
COc1ccc(CN(CC(=O)NCc2ccco2)C(=O)CCC(=O)Nc2nccs2)cc1,.,.,.,27.5,.,2.2
O=c1c(N2CCCCC2)coc2ccccc12,0.8,1.3,-29.0,14.0,15.0,-5.5
O=C1C2C3C=CC(C3)C2C(=O)N1c1cccnc1 (stereo not given),1.1,1.1,-10.3,6.6,-9.9,16.3
Cc1ccc2c(c1)nnn2C1CCN(C(=O)NC23CC4CC(CC(C4)C2)C3)CC1,0.5,1,3.0,1.9,54.9*,-7.3
O=C1CCCN1CC(O)CS(=O)(=O)c1ccc(Cl)cc1 (stereo not given),0.7,0.9,13.9,6.5,34.0,2.9
CCCCOC(=O)c1ccc(OC(=O)c2cccnc2)cc1,0.8,1.1,-6.4,15.2,19.3,-12.9
N#Cc1nc(COc2ccccc2)oc1N1CCN(c2cccc(Cl)c2)CC1,0.6,0.2,79.7*,2.0,38.5,-0.3
CSc1ccccc1NC(=O)c1ccc(Br)o1,0.4,1.1,-9.3,0.3,57.3*,-0.3
COC(=O)C1=C(C)N(c2ccc(F)cc2)C(=O)C1,0.4,1,3.4,-1.3,59.7*,-30.0
COc1ccc(C)cc1S(=O)(=O)N(CC(=O)Nc1ccc2c(c1)OCCO2)Cc1ccccc1,0,0,98.4*,7.6,100.3*,2.5
CC(=O)c1c(C)[nH]c(C(=O)OCCCCN2C(=O)c3ccccc3C2=O)c1C,0.6,0.3,70.3*,10.8,40.3,5.6
COCCCNC(=O)c1ccc2nc3ccccc3c(=O)n2c1,0.8,0.8,22.7,5.7,23.8,0.8
COc1ccccc1-c1cc(C(=O)N2CCN(c3ccc(F)cc3)CC2)no1,1,1.4,-40.9,16.2,2.4,0.2
Cc1cc(C(=O)OCC(=O)NCCc2ccccc2)c(C)o1,0.2,0.1,87.6*,4.6,76.0*,-9.7
CCN(Cc1ccccc1)C(c1cccc(C#N)c1)c1nnnn1C(C)(C)C (stereo not given),0.3,0.1,91.0*,14.9,72.4*,-8.5
COc1ccc(N2CCN(C(=O)Cc3cccs3)CC2)cc1,0.5,0.7,34.3,1.5,53.7*,7.6
CC(=O)Nc1ccc(SCC(=O)c2cc(C)n(CC(F)(F)F)c2C)cc1,0.1,0.4,57.5*,5.9,93.4*,-3.8
CCCS(=O)(=O)N1CCC(C(=O)NCCc2ccc(C)cc2)CC1,1,0.9,5.9,8.7,2.4,0.2
CC(C)Oc1ccc(CNC(=O)Cn2c(=O)oc3ccccc32)cc1,0.8,1.1,-6.5,7.6,23.0,-2.0
CCC(=O)Nc1ccc(N2CCCCC2)c(C(=O)Nc2ccccc2C)c1,0.5,0.8,21.1,22.4,53.1*,2.8
